Experimental data: PubChem BioAssay AID504381 (The Scripps Research Institute Molecular Screening Center, 2011)
Unmarked numbers belong to inactive results. The rule behind the calls is not given here.

System: BZP Rat Brain Site
Assay: radioligand displacement at receptors and transporters – biochemical, PDSP panel, Set 2, late-stage follow-up (AID 504381)
Settings: PDSP radioligand binding panel, at 10 µM, active compounds read high

CC(=O)c1ccc2c(c1)Nc1ccccc1S2
inhibition: 11.4%
